DAX1 inh-1 – inhibitors of DAX1 repression of SF-1 activated StAR promoter | HEK293T StAR-luciferase reporter, SF-1/DAX-1 repression relief | inhibition, % at 6.8 µM | 1.1% of 370,000 active;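 active = inhibition above the mean over all tested compounds plus 3 SD, cut at about 3.6% in these data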;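 note: 0% = DAX-1 cells with DMSO and 100% = cells lacking DAX-1 with DMSO; higher inhibition means more luminescence from relief of DAX-1 repression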
hgDAF12 agonist – activates the H. glycines DAF-12 receptor ligand-binding domain; HEK293 GAL4-hgDAF12 UAS-luciferase reporter, agonist luminescence; normalized to butyrate control; activation, % at 6.8 µM; 1.8% of 370,000 active; AID 687014;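 active = activation above a cutoff set at the mean of all screened compounds plus 3 SD, cut at about 10% in these data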;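 note: 0% = DMSO wells and 100% = sodium butyrate wells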
ssDAF12 agonist – activators of S. stercoralis DAF-12 nuclear receptor; activation, % at 6.8 µM; 1% of 370,000 active; AID 652126; HEK293 ssDAF-12/GRIP1 lit1-tk-luc reporter, luminescence; % of 3 µM dafachronic acid response;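 active = activation above the mean over all tested compounds plus 3 SD, cut at about 0.9% in these data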;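 note: 0% = DMSO-only wells and 100% = 3 µM delta7-dafachronic acid wells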
DAX1 inh-2 – inhibitors of human orphan nuclear receptor DAX1 (NR0B1); HEK293 Gal4-DAX1 luciferase reporter, luminescence; P51843; inhibition, % at 6.75 µM; AID 504766; 0.99% of 340,000 active;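 active = inhibition above the mean over all tested compounds plus 3 SD, cut at about 4.2% in these data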;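 note: 0% = DAX1-transfected cells with DMSO and 100% = empty-vector control cells with DMSO; inhibition shows as a rise in luminescence from relieved DAX1 repression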
Target sequence (P51843 207-470 limits assumed): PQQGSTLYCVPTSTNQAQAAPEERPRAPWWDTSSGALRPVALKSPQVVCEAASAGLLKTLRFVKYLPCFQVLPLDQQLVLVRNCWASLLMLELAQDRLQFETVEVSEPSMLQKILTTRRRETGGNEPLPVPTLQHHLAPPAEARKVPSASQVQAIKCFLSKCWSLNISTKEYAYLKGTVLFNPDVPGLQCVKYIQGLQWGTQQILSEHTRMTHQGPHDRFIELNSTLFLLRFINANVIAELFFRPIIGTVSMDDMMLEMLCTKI
hcDAF-12 act – activators of H. contortus DAF-12 nuclear receptor; HEK293 hcDAF-12 lit1-tk-luc reporter, luminescence; 0% DMSO, 100% Δ7-dafachronic acid; activation, % at 6.8 µM; 1.4% of 370,000 active;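 active = activation above the mean of all tested compounds plus 3 SD, cut at about 5.5% in these data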;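 note: 100% = response to 3 µM Δ7-dafachronic acid high control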
SMARCA2 activ – SMARCA2 function activation, primary screen. 1% of 370,000 active. activation, % at 9.1 µM. MG213 cells, MMTV-luciferase reporter, dexamethasone, overnight; in the data active = activation above about 7.8%;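 note: 0% = vehicle wells and 100% = reference activator wells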
SMARCA2 conf – confirmation of SMARCA2 (BRM) function activators; 30% of 3,500 active; activation, % at 9.1 µM; MG213 cells, MMTV-luciferase with dexamethasone, luminescence, overnight; MG213 cells expressing E1A, Rb sequestered; DMSO wells 0%, reference activator 100%; shares compounds with SMARCA2 activ;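 active = activation above its plate's cutoff, the mean activation of tested wells plus 3 SD, cut at about 7.9% in these data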
GAL4-VP16 Luc – GAL4-VP16 reporter activation counter-screen. shares compounds with SMARCA2 activ. HEK293 GAL4-VP16 pG5luc reporter, luciferase luminescence; scaled: DMSO wells 0%, SAHA wells 100%. activation, % at 9.1 µM. 41% of 3,500 active;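 active = activation above the solvent-only control well mean plus 3 SD, averaged across control plates, cut at about 5.2% in these data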
An asterisk follows results filed as active. Shown are actives, neighbours in structure and some others; about 4.8% of the full set was active somewhere.

How did CC(=O)Nc1sc2c(c1-c1cc3ccccc3o1)CCNC2 do in these assays?
hgDAF12 agonist: 2; ssDAF12 agonist: 0; hcDAF-12 act: 5

How did Cc1ccc(S(=O)(=O)CCC(=O)OCC(=O)Nc2cc(S(=O)(=O)N3CCOCC3)ccc2Cl)cc1 do in these assays?
DAX1 inh-1: 0; hgDAF12 agonist: -1; ssDAF12 agonist: -1; DAX1 inh-2: 0; hcDAF-12 act: -1; SMARCA2 activ: 2

Results for Cc1ccc2cc(NC(=O)c3ccccc3)ccc2n1 ?
DAX1 inh-1: 4; hgDAF12 agonist: 10; ssDAF12 agonist: 0; DAX1 inh-2: 2; hcDAF-12 act: 5; SMARCA2 activ: 9.2*; SMARCA2 conf: 7; GAL4-VP16 Luc: 13*

What do the screens show for `CC(=O)Oc1ccc2occ(C(=O)c3ccccc3)c2c1`?
DAX1 inh-1: 1; hgDAF12 agonist: 9; ssDAF12 agonist: 0; hcDAF-12 act: 4; SMARCA2 activ: 0

What do the screens show for `COc1ccc(NC(=O)CSc2ccccc2)c([N+](=O)[O-])c1`?
DAX1 inh-1: 1; hgDAF12 agonist: 5; ssDAF12 agonist: 0; DAX1 inh-2: 3; hcDAF-12 act: 1; SMARCA2 activ: 8.4*; SMARCA2 conf: 3; GAL4-VP16 Luc: 5

Results for CC(C)(C)OC(=O)/C=C/[C@@H](CCCCl)Sc1ccc(C(C)(C)C)cc1 ?
DAX1 inh-1: -2; hgDAF12 agonist: 0; ssDAF12 agonist: -2; hcDAF-12 act: -3; SMARCA2 activ: -5

What do the screens show for `CN1CCN(c2ccc(Nc3ccnc4cc(Cl)ccc34)cc2)CC1`?
DAX1 inh-1: 0; hgDAF12 agonist: 2; ssDAF12 agonist: -1; DAX1 inh-2: -2; hcDAF-12 act: 0; SMARCA2 activ: 16*; SMARCA2 conf: 28*; GAL4-VP16 Luc: 0

How did COCCCNC(=O)C[C@H]1C[C@@]2(C(=O)OC)C(=C[C@H](C3CCCC3)O[C@@H]2C)N(Cc2ccc(Cl)cc2Cl)C1=O do in these assays?
DAX1 inh-1: -1; hgDAF12 agonist: 3; ssDAF12 agonist: -2; hcDAF-12 act: -1; SMARCA2 activ: -3

What do the screens show for `Cc1ccc(S(=O)(=O)N2CCCC(C(=O)NCc3ccco3)C2)cc1` (configuration not stated)?
DAX1 inh-1: 1; hgDAF12 agonist: -5; ssDAF12 agonist: -1; hcDAF-12 act: -2; SMARCA2 activ: 10*; SMARCA2 conf: 1; GAL4-VP16 Luc: 0

Results for CC(C)c1cc(C(=O)Nc2cc(Br)ccc2O)no1 ?
DAX1 inh-1: 1; hgDAF12 agonist: 9; ssDAF12 agonist: -1; DAX1 inh-2: 0; hcDAF-12 act: 1; SMARCA2 activ: -1

What do the screens show for `COC(=O)[C@]12C[C@H](CC(=O)N3CCCCC3)C(=O)N(CCC3=CCCCC3)C1=C[C@H](C1CCCC1)O[C@@H]2C`?
DAX1 inh-1: 1; hgDAF12 agonist: 2; ssDAF12 agonist: -1; hcDAF-12 act: 0; SMARCA2 activ: -6

What do the screens show for `CCOCCCNC(=O)c1cccc(OC2CCN(S(C)(=O)=O)CC2)c1`?
DAX1 inh-1: 1; hgDAF12 agonist: 8; ssDAF12 agonist: 0; DAX1 inh-2: 3; hcDAF-12 act: 4; SMARCA2 activ: 8.3*; SMARCA2 conf: 8; GAL4-VP16 Luc: 10*

How did COc1ccc(Cn2ccc3ccc(-c4ccc5ccn(Cc6cccc(F)c6)c5c4)cc32)cc1 do in these assays?
DAX1 inh-1: -1; hgDAF12 agonist: 2; ssDAF12 agonist: 0; hcDAF-12 act: -1; SMARCA2 activ: -1

Results for COc1ccc2nc3ccccc3[n+]([O-])c2c1 ?
DAX1 inh-1: 2; hgDAF12 agonist: 8; ssDAF12 agonist: -1; DAX1 inh-2: 1; hcDAF-12 act: -1; SMARCA2 activ: 8.4*; SMARCA2 conf: 6; GAL4-VP16 Luc: 6.2*
